Assay outcomes from PubChem.
ADAM10 inh: human ADAM10 inhibitors, primary screen, biochemical, QFRET, HTS; recombinant ADAM10, EDANS/DABCYL FRET peptide cleavage, 3 h; inhibition, % at 7 µM; 370,000 tested, 0.62% active; AID 720582, 2013;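 active = inhibition above a per-campaign cutoff equal to the mean of compounds falling between control-based bounds plus 3 SD, cut at about 20% in these data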
ADAM17 inh: ADAM17 inhibitors, primary screen, biochemical, QFRET | Disintegrin and metalloproteinase domain-containing protein 17 (Homo sapiens), P78536 | recombinant ADAM17, EDANS/DABCYL FRET peptide cleavage | inhibition, % at 6.95 µM | 370,000 tested, 0.83% active | AID 720648, 2013;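 active = inhibition above the mean of compounds lying between control limits plus 3 SD, set per campaign, cut at about 8.5% in these data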
PLCb3 inh: human PLC-beta3 inhibitors, primary screen, biochemical, fluorescence | 1-phosphatidylinositol 4,5-bisphosphate phosphodiesterase beta-3 (Homo sapiens), Q01970 | Purified PLC-beta3, fluorogenic substrate | inhibition, % at 12.2 µM | 370,000 tested, 0.18% active; in the data active = inhibition above about 11%
PLC-gamma1 inh: PLC-gamma1 enzyme inhibitors, primary screen, biochemical, fluorescence, purified enzyme. fluorogenic substrate. inhibition, % at 12.2 µM. 370,000 tested, 0.84% active; in the data active = inhibition above about 9.5%
KLK7 zymogen act: proKLK7 zymogen activators, primary screen, biochemical, fluorescence intensity. Kallikrein-7 (Homo sapiens), P49862. purified proKLK7, EDANS-DABCYL substrate fluorescence; 100% is mature enzyme control, 0% vehicle. activation, % at 7 µM. 370,000 tested, 0.9% active. AID 652039, 2013;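 active = activation above the mean of all tested compounds plus 3 SD, computed per campaign excluding outliers beyond control limits, cut at about 13% in these data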
Large screens that a line does not name were inactive. Only some compounds are listed: those with a hit (about 2.9% of all), similar ones and a draw of the others.

C=CC[C@H]1C=C[C@@H](C(C(=O)OC)C(=O)OC)CN1C(C)=O	PLC-gamma1 inh 19.9
CC(NC(=O)OCc1ccccc1)C(=O)Oc1cc2oc(=O)cc(-c3ccccc3)c2cc1Cl (stereo not drawn)	KLK7 zymogen act 24
COc1ccc(C(CNC(=O)c2ccc(C)c(S(=O)(=O)N3CCOCC3)c2)N2CCCC2)cc1 (stereo not drawn)	PLC-gamma1 inh 10.3
C#CCOCCOCCOCCNc1nc(N2CCOCC2)nc(N2CCN(C(=O)[C@H]([C@@H](C)CC)n3cc(CCCN=C(N)N)nn3)CC2)n1	PLC-gamma1 inh 10.0
COc1ccc(OC)c(C(c2nnnn2CCc2ccccc2)N2CCN(c3ccccc3)CC2)c1 (stereo not drawn)	PLC-gamma1 inh 11
COc1ccc(OC)c(CN2CCN(C(=O)c3cccc4ccccc34)CC2)c1	PLC-gamma1 inh 12.6
COc1ccccc1CNC(=O)c1cc(-c2ccccc2)nn1CC1CC(c2cccc([N+](=O)[O-])c2)=NO1 (stereo not drawn)	ADAM10 inh 20.0
O=C(OCc1cn([C@@H]2C[C@H](c3ccccc3)N(Cc3cccs3)C[C@H]2O)nn1)c1ccccc1	none
CCOC(=O)Cn1nnc(-c2ccc([N+](=O)[O-])cc2)n1	PLC-gamma1 inh 9.6
O=C(N=C1N=C2C=CC(Br)=CN2Cc2ccccc21)c1ccc([N+](=O)[O-])cc1[N+](=O)[O-]	ADAM17 inh 9.1, PLCb3 inh 10.9, PLC-gamma1 inh 12.8
Oc1ccc(Cl)cc1Cc1cc(Cl)ccc1O	ADAM10 inh 26
CN(C)S(=O)(=O)c1cccc(-c2nnc(SCCNCCO)n2-c2ccc(F)cc2)c1	PLCb3 inh 13.6, PLC-gamma1 inh 13.7
CCc1cc2c(-c3ccccc3)cc(=O)oc2cc1OC(C)C(=O)O (stereo not drawn)	none
CCn1c2ccccc2c2cc(NC(=O)CSc3nnnn3-c3ccccc3)ccc21	none
Cc1ccc(S(=O)(=O)N2CCC(=O)N(CCOCc3ccc(C(F)(F)F)cc3)CC2)cc1	ADAM17 inh 10.5
CCN(CC)S(=O)(=O)c1ccc2c(c1)nc(CCC(=O)Nc1cccc(C(F)(F)F)c1)n2CC	ADAM17 inh 10
CC(C)COC(=O)c1ccc(NC(=O)C2C3CCC(C3)C2C(=O)O)cc1 (stereo not drawn)	none
CCc1cc2c(SCC(=O)c3ccc(Cl)s3)ncnc2s1	PLC-gamma1 inh 10.0
CCOC(=O)C(C(C)=O)c1nc(C)nc2c1nnn2Cc1ccccc1Cl (stereo not drawn)	PLC-gamma1 inh 13.1
CC1(C)CC(=O)C2=C(C1)NC1=C(C(=O)c3ccccc31)C2c1ccccc1 (stereo not drawn)	none
Cc1ccc(NC(=O)C2=CC(c3ccc(C)cc3)=NS(=O)(=O)N2C)cc1	none
O=C(Nc1ccc(Cl)cc1)N1CCCN(c2ccc(C(F)(F)F)cc2[N+](=O)[O-])CC1	none
CC(C)[C@H](N)C(=O)N[C@H](C(=O)N1CCC2CCN(Cc3ccccc3)CC21)C(C)C (stereo partly drawn)	none
COC(C/C=C\[C@H](O)[C@@H](C)OCc1ccccc1)OC	PLCb3 inh 12
CCn1cnc2sc(C(=O)O)c(C)c2c1=O	none
CCCCCCCCCCCCCCCC[n+]1ccc(/C=N/O)cc1	PLC-gamma1 inh 17
OC1(C#Cc2c(-c3ccsc3)oc3ccc(N4CCOCC4)cc23)CCCCC1	none
COc1ccc(C(=O)c2ccc3oc(-c4ccc(OC)cc4)c(-c4ccc(O)cc4)c3c2)cc1	ADAM17 inh 8.6
N#Cc1ccccc1NC(=O)C1SC(=Nc2ccccc2)C(C(=O)Nc2ccc(Cl)cc2)=C1N (stereo not drawn)	ADAM10 inh 37, ADAM17 inh 16
COc1ccc(S(=O)(=O)N(CC(=O)NC(C)C)Cc2ccccc2)cc1	none
CCCc1cc(CN(C)C(=O)CC2C(=O)NCCN2Cc2ccccc2C)[nH]n1 (stereo not drawn)	none
Cc1ccc(S(=O)(=O)N/N=C/c2cccc3c2OCCO3)cc1	none
C=CCN1C(=O)[C@H](CC(=O)N2CCCC2)[C@@]2(C(=O)OCC)CCCC=C12	none
CCCCNS(=O)(=O)c1ccc2nc(SCC(=O)Nc3sccc3C#N)[nH]c2c1	ADAM10 inh 20, ADAM17 inh 13
CCOC(=O)c1cc2c(=O)n3ccccc3nc2n(Cc2ccco2)c1=NC(=O)c1ccc(OC)cc1OC	KLK7 zymogen act 17
CCCCn1c(NS(=O)(=O)c2ccccc2)c(S(=O)(=O)c2ccc(C)cc2)c2nc3ccccc3nc21	PLC-gamma1 inh 17
COc1ccc(OC)c(CN2C(=O)CN(S(C)(=O)=O)CC2(C)C(=O)NCc2ccccc2)c1 (stereo not drawn)	none
CC(C)Oc1ccc(Oc2ccc(C#C[C@H](C)N3C(=O)c4ccccc4C3=O)cc2)cn1	none (no result: KLK7 zymogen act)
COC(=O)CNC(=O)C1Cc2ccccc2CN1S(=O)(=O)c1ccc(F)cc1 (stereo not drawn)	PLC-gamma1 inh 9.6
COc1ccc(-c2cc(C3CCN(Cc4cccc(C(F)(F)F)c4)CC3)[nH]n2)cc1	ADAM10 inh 24, ADAM17 inh 12
CC1(C)Oc2cc(N)c([N+](=O)[O-])cc2O1	PLC-gamma1 inh 32.5
O=C(CCCN1C(=O)/C(=C\c2cccs2)SC1=S)Nc1ccc(O)cc1C(=O)O	none
O=C(NCc1ccccc1)OCCN1C(=O)CCC12CCC(c1ccccc1)CC2 (stereo not drawn)	none
c1cncc(-c2nc3ccccc3s2)c1	none
CCOc1ccc(N=Cc2ccc([N+](=O)[O-])cc2)c(O)c1	KLK7 zymogen act 18.0
O=C(C1=C[C@@H](c2ccc(C(F)(F)F)cc2)C[C@@H](OCc2ccc(CO)cc2)O1)N1CCN(Cc2ccc3c(c2)OCO3)CC1	ADAM10 inh 28.4
CCCC[C@@H](CCCc1ccc(F)cc1)CCC(=O)N(c1ccccc1)c1ccccc1	none
CCOc1ccc(OCC(=O)OCC(=O)Nc2ccccc2C#N)cc1	none
COc1ccc(NC(=S)NC(NC(=O)c2cccc(C)c2)C(Cl)(Cl)Cl)c([N+](=O)[O-])c1 (stereo not drawn)	ADAM10 inh 21.0
C#CCCN([C@@H](CC(C)C)C(=O)OC)S(=O)(=O)c1ccc(F)cc1Br	none
CC(C)(C)OC(=O)NCc1ccc(CNC(=O)c2nc[nH]c2C(=O)NCc2ccc(CNC(=O)OC(C)(C)C)cc2)cc1	ADAM17 inh 12
CCOC(=O)N1CCN(C(=O)C[C@H]2C[C@@]3(C(=O)OC)C(=C[C@H](C(C)(C)C)O[C@@H]3C)N(Cc3cccc4ccccc34)C2=O)CC1	none
C=CCNS(=O)(=O)c1cccc2cc(C(=O)O)c(O)cc12	KLK7 zymogen act 27
O=C(O)CCN1C(=O)/C(=C/c2cccc(OCc3ccc(F)cc3)c2)SC1=S	none (no result: KLK7 zymogen act)
